From PubChem BioAssay AID1159580 (chemical genetic matrix, 2015)
Values joined by “and” are separate entries in the source; they are usually repeats but may differ in a detail not shown here. Identical values can stand only once. Among all 5,500 compounds or so, about 2,000 (36%) were called active. Inconclusive results (about 18%) are left out. Rule as the data show it: active = normalized growth mostly below about 0.91 (no sharp cut-off); inconclusive = no clear call, values can overlap the other calls; inactive = mostly above about 0.92. Some of the results follow.

Experiment: chemical genetic growth profiling, strain panel (AID 1159580);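 also: tested at 20 µM; growth read once vehicle control cultures reached saturation at 30 °C; 1 = growth at the plate median or of vehicle wells; lower values mean less growth of the strain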
Conditions: S. cerevisiae deletion strains, growth OD

Measured: normalized growth

Oc1c(Cl)cc(Cl)c2cccnc12
active: locus YAL013W, strain DEP1, active compounds read low 0.0554 | locus YAL021C, strain ccr4, active compounds read low 0.0642 | locus YAL026C, strain drs2, active compounds read low 0.0607 | locus YAL030W, strain snc1, active compounds read low 0.0606 | locus YBL061C, strain skt5, active compounds read low 0.0718 | locus YBR009C, strain hhf1, active compounds read low 0.0665 | locus YBR021W, strain FUR4, active compounds read low 0.0914 | locus YBR023C, strain chs3, active compounds read low 0.0713 | locus YBR171W, strain sec66, active compounds read low 0.083 | locus YBR229C, strain ROT2, active compounds read low 0.0477 | locus YBR231C, strain swc5, active compounds read low 0.0819 | locus YBR279W, strain paf1, active compounds read low 0.064 | locus YCL011C, strain gbp2, active compounds read low 0.0637 | locus YCL016C, strain dcc1, active compounds read low 0.0656 | locus YCL029C, strain bik1, active compounds read low 0.0628 | locus YCL061C, strain MRC1, active compounds read low 0.0645 | locus YCL069W, strain vba3, active compounds read low 0.0656 | locus YCR088W, strain abp1, active compounds read low 0.0623 | locus YDL005C, strain med2, active compounds read low 0.0757 | locus YDL035C, strain GPR1, active compounds read low 0.0525 | locus YDL040C, strain nat1, active compounds read low 0.0611 | locus YDL074C, strain BRE1, active compounds read low 0.0827 | locus YDL101C, strain DUN1, active compounds read low 0.0602 | locus YDL134C, strain PPH21, active compounds read low 0.0491 | locus YDL185W, strain tfp1, active compounds read low 0.0641 | locus YDL192W, strain arf1, active compounds read low 0.0659 | locus YDR001C, strain nth1, active compounds read low 0.0589 | locus YDR069C, strain doa4, active compounds read low 0.0663 | locus YDR101C, strain arx1, active compounds read low 0.0587 | locus YDR137W, strain rgp1, active compounds read low 0.113 | locus YDR150W, strain NUM1, active compounds read low 0.0572 | locus YDR159W, strain sac3, active compounds read low 0.0885 | locus YDR162C, strain NBP2, active compounds read low 0.0476 | locus YDR195W, strain ref2 0.117 | locus YDR297W, strain sur2, active compounds read low 0.067 | locus YDR318W, strain mcm21, active compounds read low 0.0673 | locus YDR334W, strain swr1, active compounds read low 0.0629 | locus YDR335W, strain msn5, active compounds read low 0.0654 | locus YDR388W, active compounds read low 0.0609 | locus YDR392W, strain spt3, active compounds read low 0.0726 | locus YDR502C, strain sam2, active compounds read low 0.0656 | locus YEL003W, strain gim4, active compounds read low 0.0637 | locus YEL037C, strain rad23, active compounds read low 0.0639 | locus YEL061C, strain CIN8 (second series), active compounds read low 0.0636 | locus YEL061C, strain CIN8, active compounds read low 0.0482 | locus YER015W, strain faa2, active compounds read low 0.0692 | locus YER016W, strain bim1, active compounds read low 0.0695 | locus YER110C, active compounds read low 0.08 | locus YER111C, strain swi4, active compounds read low 0.0742 | locus YER155C, strain BEM2 (second series), active compounds read low 0.0894 | locus YER155C, strain BEM2, active compounds read low 0.0642 | locus YER167W, strain BCK2, active compounds read low 0.0516 | locus YFR010W, strain ubp6, active compounds read low 0.0659 | locus YGL078C, strain dbp3, active compounds read low 0.0639 | locus YGL086W, strain mad1, active compounds read low 0.0594 | locus YGL167C, strain pmr1, active compounds read low 0.0827 | locus YGL173C, strain kem1, active compounds read low 0.076 | locus YGL227W, strain vid30, active compounds read low 0.0665 | locus YGL240W, strain doc1, active compounds read low 0.0841 | locus YGL248W, strain PDE1, active compounds read low 0.0454 | locus YGL253W, strain hxk2, active compounds read low 0.0551 | locus YGR078C, strain PAC10, active compounds read low 0.0521 | locus YGR135W, strain pre9, active compounds read low 0.0748 | locus YGR229C, strain SMI1, active compounds read low 0.0589 | locus YGR252W, strain gcn5, active compounds read low 0.158 | locus YHR013C, strain ard1, active compounds read low 0.111 | locus YHR027C, strain rpn1, active compounds read low 0.0681 | locus YHR030C, strain SLT2, active compounds read low 0.0506 and 0.116 | locus YHR079C, strain IRE1 (second series), active compounds read low 0.0598 | locus YHR079C, strain IRE1, active compounds read low 0.119 | locus YHR094C, strain hxt1, active compounds read low 0.0629 | locus YHR129C, strain ARP1, active compounds read low 0.0524 | locus YHR142W, strain chs7, active compounds read low 0.0684 | locus YHR200W, strain rpn10, active compounds read low 0.066 | locus YIL066C, strain RNR3, active compounds read low 0.0479 | locus YIL073C, strain SPO22, active compounds read low 0.128 | locus YIL125W, strain kgd1, active compounds read low 0.0656 | locus YIR030C, strain dcg1, active compounds read low 0.0607 | locus YJL092W, strain hpr5, active compounds read low 0.0625 | locus YJL095W, strain BCK1 (second series), active compounds read low 0.0621 | locus YJL095W, strain BCK1, active compounds read low 0.0584 and 0.118 | locus YJL115W, strain asf1, active compounds read low 0.0757 | locus YJL129C, strain trk1, active compounds read low 0.089 | locus YJL134W, strain LCB3, active compounds read low 0.0493 | locus YJL154C, strain vps35, active compounds read low 0.0617 | locus YJL164C, strain tpk1, active compounds read low 0.062 | locus YJL166W, strain qcr8, active compounds read low 0.0623 | locus YJL168C, strain set2, active compounds read low 0.0626 | locus YJL187C, strain SWE1 (second series), active compounds read low 0.0481 | locus YJL187C, strain SWE1, active compounds read low 0.0669 | locus YJR043C, strain POL32, active compounds read low 0.0614
